The panel holds about 83,000 compounds, 20% with a hit somewhere; the sample as a whole holds those more often.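 Testing used 96-well plates and a 48-hour single-concentration exposure. Example: -40 means 40% of the starting cells died.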 A number with no mark means an inactive call. The source made the active and inactive calls. The calls were made as follows: active = growth percent below 10; inactive = the rest.

For the assay, the system named is HL-60(TB) leukemia. Briefly: NCI-60 one-dose screen, 48 h (100 = growth as untreated, 0 = no growth, -100 = all killed). Conditions: 10 µM unless noted.
For `COc1ccc(NC(=O)COCCOCCNC[C@@H]2C(=O)O[C@H]3[C@H]2CC/C(COC(=O)OC/C2=C/CC[C@@]4(C)O[C@H]4[C@H]4OC(=O)[C@@H](CN(C)C)[C@@H]4CC2)=C\CC[C@@]2(C)O[C@@H]32)c(O)c1C(N)=O`, the growth is -48.2% (active).

As to `C=C(CNCCO)[C@@H]1CC[C@]2(CO)CC[C@]3(C)[C@H](CC[C@@H]4[C@@]5(C)CCC(NCCO)C(C)(C)[C@@H]5CC[C@]43C)[C@@H]12` (stereo partly specified), the growth is 66.2%.

On to `Cc1ccc2nc(NC(=O)CSc3nc(-c4ccccc4)c(C#N)c4nnnn34)sc2c1`, for which the growth is 99.5%.

On to `COc1ccc(C/C(C)=C(/c2ccc(OCCCN(C)C)cc2)c2ccc(OC(C)=O)cc2)cc1`, for which the growth is 70.8%.

Take `COc1cc(C(=O)/C=C/c2c(-c3ccc(F)cc3)nc3ncccn23)cc(OC)c1OC`: the growth was 30.9%.

On to `CCOC(=O)/C(=C(\C)N)C1CC(=O)NC1=O` (stereo unspecified), for which the growth was 99.9%.

For `CC[C@H](Nc1nc(C)nc(N)c1C#N)c1nc2cccc(NCc3ccc(C(=O)NO)cc3)c2c(=O)n1-c1ccccc1`, the growth was -30.5% (active).

Consider `CCCCCCCCCCCCCCCCCCOc1ccc(CC(=O)OCC[N+]2(C)CCCC2)cc1`, for which the growth was 101%.

Regarding `CN(C)Cc1cn(-c2ncc(-c3ccc(C(F)(F)F)cc3)c(NC3CCCCCC3)n2)nn1`, the growth is 83.3%.

Turning to `C#CCOc1cccc(Nc2ncnc3cc(NC(=O)C=C)ccc23)c1`, the growth was -16.4% (active).

For the compound `CC(C)OC(=O)[C@H](C)N[P@@](=O)(OC[C@@]1(C)O[C@@H](n2cc(F)c(N)nc2=O)C[C@@H]1O[P@](=O)(N[C@@H](C)C(=O)OC(C)C)Oc1ccccc1)Oc1ccccc1`, the growth was 95.5%.

(Values after PubChem BioAssay (NCI).)
